Experimental findings from PubChem BioAssay (EPA / NIEHS) are described below.

Broadly, the AC50 is the concentration giving half of the maximal activity seen.

For assay [1], the system named is DIO1 (gene 1733). The assay is described as follows: CCTE_GLTED_hDIO1: CCTE's human Deiodinase 1 (DIO1) Inhibition Assay, Great Lakes Toxicology and Ecology Division (GLTED) Lab (AID 2283987).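 Further: isolated human DIO1 enzyme in a cell-free setup rather than cells; enzyme activity read as free iodide liberated from substrate via Sandell-Kolthoff colorimetry.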 Put shortly:
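Inhibition of human deiodinase 1 is scored as reduced iodide liberation after a 3 h enzyme–chemical incubation, detected colorimetrically by the Sandell-Kolthoff reaction against DMSO controls.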

A short description of assay [2]: CCTE_Harrill_HTTr_Viability_MCF7: CCTE's 6-hour Cell Viability Assessment for the High-Throughput Transcriptomics (HTTr) Platform, in MCF-7 cells cultured in DMEM + 10% fetal bovine serum, Harrill Lab (AID 2284010; active means hit-call score of the fitted dose curve at least 0.9, where 1 is the maximum; inactive means score below 0.9). Put shortly: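 PI exclusion, high-content imaging; 8-pt dilution series, 6 h exposure; bidirectional fit vs DMSO (neg. ctrl/baseline); gain of signal = loss of membrane integrity.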

Assay [3] in a line: CCTE_Harrill_HTTr_Apoptosis_MCF7: CCTE's 6-hour Apoptosis Assessment for the High-Throughput Transcriptomics (HTTr) Platform, in MCF-7 cells cultured in DMEM + 10% fetal bovine serum, Harrill Lab (AID 2284011; active means hit-call score of the fitted dose curve at least 0.9, where 1 is the maximum; inactive means score below 0.9). Put shortly:
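MCF-7 (DMEM + 10% FBS), 384-well; 8-pt dilution series, 6 h chemical exposure; caspase-3/7 activation via CellEvent Caspase 3/7 Green, HCI; bidirectional fit vs DMSO.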

Assay [4] is described as follows: CCTE_Harrill_HTTr_CellCount_MCF7: CCTE's Cell Proliferation Assessment for the High-Throughput Transcriptomics (HTTr) Platform, Harrill Lab (AID 2284012).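 Further: count of Hoechst-stained nuclei per well by high-content imaging in MCF-7 cells; cells exposed to compound for six hours; intended direction is loss of nuclei count meaning fewer cells.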 In outline: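 Readout: Hoechst nuclear count by high-content imaging. MCF-7, 8-point dilution series, 6 h exposure. Bidirectional fit vs DMSO baseline.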
In assay [5] the target is Nucleoli Translocation, AR (gene 367) (UniProt P10275). The assay is described as follows: UPITT_HCI_U2OS_AR_TIF2_Nucleoli_Antagonist: University of Pittsburgh U2OS Androgen Receptor-Transcriptional Intermediary Factor 2 (AR-TIF2) Antagonism High Content Imaging Assay for Nucleoli Translocation (AID 2283997). Put shortly:
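Antagonism is read as loss of nucleolar AR-RFP signal relative to DHT, imaged in U2OS cells also carrying GFP-TIF2. Compounds screened at 20 uM final, 0.2% DMSO; primary actives retested in triplicate.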

For assay [6] the target is unchanged. Put plainly: UPITT_HCI_U2OS_AR_TIF2_Nucleoli_Agonist: University of Pittsburgh U2OS Androgen Receptor-Transcriptional Intermediary Factor 2 (AR-TIF2) Agonism High Content Imaging Assay for Nucleoli Translocation (AID 2283998). In outline: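 Readout is red (AR-RFP) fluorescence localized to nucleoli, measured by high-content imaging and analysed for increase relative to DMSO. Compound series spanned 0.195 to 50 uM final in 0.5% DMSO.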

For assay [7], the target named is Ratio of Nucleoli Translocation and Cytoplasm, AR (gene 367) (UniProt P10275). The assay is described as follows: UPITT_HCI_U2OS_AR_TIF2_Nucleoli_Cytoplasm_Ratio_Antagonist: University of Pittsburgh U2OS Androgen Receptor-Transcriptional Intermediary Factor 2 (AR-TIF2) Antagonism High Content Imaging Assay for Ratio of Nucleoli Translocation and Cytoplasm (AID 2283999).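 Further: antagonists lower the DHT-driven ratio of nucleolar to cytoplasmic red signal.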 Put shortly: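 Read-out is the ratio of nucleolar to cytoplasmic AR-RFP fluorescence, imaged by high-content microscopy in U2OS cells coexpressing TIF2-GFP. Single-point 20 uM screen, triplicate confirmation, then 0.195–50 uM dose response; activity referenced to DHT baseline.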

Assay [8] shares this target. The assay is described as follows: UPITT_HCI_U2OS_AR_TIF2_Nucleoli_Cytoplasm_Ratio_Agonist: University of Pittsburgh U2OS Androgen Receptor-Transcriptional Intermediary Factor 2 (AR-TIF2) Agonism High Content Imaging Assay for Ratio of Nucleoli Translocation and Cytoplasm (AID 2284000).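 Further: hits raise the red nucleolar to cytoplasm ratio above vehicle.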 In outline: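 Compounds tested at 20 uM final in primary screen (0.2% DMSO) and 0.195-50 uM final in dose-response (0.5% DMSO). Imaging of human U2OS cells bearing RFP-AR and GFP-TIF2; endpoint is nucleoli/cytoplasm red signal ratio, positive direction relative to DMSO.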

Assay [9] has as its target THRA (gene 7067) (UniProt P10827). The assay is described as follows: TOX21_TRA_COA_Agonist_Followup_ratio: Tox21 Thyroid Hormone Receptor alpha Agonism through Coactivator Recruitment Follow-Up Assay, Ratio (AID 2283948; active means hit-call score of the fitted dose curve at least 0.9, where 1 is the maximum; inactive means score below 0.9). In outline:
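Follow-up specificity assay in which TRα ligand-binding domain, expressed as a GST fusion, recruits a fluorescein-labelled SRC-2 peptide. Energy transfer from a terbium anti-GST antibody gives the acceptor/donor ratio, fitted upward relative to DMSO.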

The target in assay [10] is THRB (gene 7068) (UniProt P10828). The assay is described as follows: TOX21_TRB_COA_Agonist_Followup_ratio: Tox21 Thyroid Hormone Receptor beta Agonism through Coactivator Recruitment Follow-Up Assay, Ratio (AID 2283963; active means hit-call score of the fitted dose curve at least 0.9, where 1 is the maximum; inactive means score below 0.9). Put shortly:
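First, the GST-fused TRβ ligand-binding domain (5.0 nM) was incubated with test compound in 0.10% BSA. Next, fluorescein-tagged SRC-2 peptide (200 nM) and terbium anti-GST antibody (2 nM) were added. Finally, TR-FRET emission ratios were normalized against DMSO and T3 controls.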

Assay [11] is described as follows: TOX21_TR_RXR_BLA_Agonist_Followup_viability: Viability Assessment in the Tox21 Thyroid Hormone Receptor beta Retinoid X Receptor alpha (RXRa) Agonism Beta-lactamase (BLA) Follow-Up Assay (AID 2283970). In outline:
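CellTiter-Glo ATP quantitation as viability read-out in RXRa-bla HEK293T cells (2,500/well, charcoal-stripped 2% FBS medium), 16h compound incubation at 37C. Loss of signal versus DMSO taken as cytotoxicity, analyzed by bidirectional curve fitting.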

A short description of assay [12]: TOX21_PR_LUC_Followup_Antagonist_viability: Viability Assessment in the Tox21 HEK293 Progesterone Receptor (PR) Antagonism Luciferase Follow-Up Assay (AID 2283940). Put shortly:
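Read-out: CellTiter-Glo ATP luminescence, loss of signal taken as reduced viability. Cells: HEK293-PR-A-luc, 3,000/well, 5 h settling, then 16 h compound exposure at 37C, 0% CO2.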

The nature of assay [13]: TOX21_PR_LUC_Followup_Agonist_viability: Viability Assessment in the Tox21 HEK293 Progesterone Receptor (PR) Agonism Luciferase Follow-Up Assay (AID 2283941).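 Further: loss of signal means cytotoxicity so actives lower viability.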 Put shortly:
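Cytotoxicity counter-screen: ATP content by CellTiter-Glo luminescence, loss of signal = reduced viability. HEK293-PR-A-luc, 3,000 cells/well, compound exposure 16 h, 37C.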

Assay [14] deals with Retinoic acid receptor RXR-alpha (Homo sapiens) (UniProt P19793). Put plainly: TOX21_TR_RXR_BLA_Agonist_Followup_ratio: Tox21 Thyroid Hormone Receptor beta Retinoid X Receptor alpha (RXRa) Agonism Beta-lactamase (BLA) Follow-Up Assay, Ratio (AID 2283968). Put shortly:
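Read-out: blue/green (460:530 nm) FRET ratio from cleaved vs uncleaved CCF4 substrate, fitted for gain of signal relative to DMSO. Cells: HEK293T with RXRa-UAS-bla reporter; 16 h compound exposure, 11 concentrations, triplicate.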

The structures appear in SMILES notation. “And” between values parts separate entries of the source, which are not always exact repeats. Equal values may be shown once. Inconclusive results are not listed. The source made the active and inactive calls. How the source made its calls, unless noted: active means hit-call score of the fitted dose curve at least 0.9, where 1 is the maximum; inconclusive means response in the unintended direction; inactive means score below 0.9.

Ratio of Nucleoli Translocation and Cytoplasm, AR (gene 367), sequence (P10275 whole entry, looked up): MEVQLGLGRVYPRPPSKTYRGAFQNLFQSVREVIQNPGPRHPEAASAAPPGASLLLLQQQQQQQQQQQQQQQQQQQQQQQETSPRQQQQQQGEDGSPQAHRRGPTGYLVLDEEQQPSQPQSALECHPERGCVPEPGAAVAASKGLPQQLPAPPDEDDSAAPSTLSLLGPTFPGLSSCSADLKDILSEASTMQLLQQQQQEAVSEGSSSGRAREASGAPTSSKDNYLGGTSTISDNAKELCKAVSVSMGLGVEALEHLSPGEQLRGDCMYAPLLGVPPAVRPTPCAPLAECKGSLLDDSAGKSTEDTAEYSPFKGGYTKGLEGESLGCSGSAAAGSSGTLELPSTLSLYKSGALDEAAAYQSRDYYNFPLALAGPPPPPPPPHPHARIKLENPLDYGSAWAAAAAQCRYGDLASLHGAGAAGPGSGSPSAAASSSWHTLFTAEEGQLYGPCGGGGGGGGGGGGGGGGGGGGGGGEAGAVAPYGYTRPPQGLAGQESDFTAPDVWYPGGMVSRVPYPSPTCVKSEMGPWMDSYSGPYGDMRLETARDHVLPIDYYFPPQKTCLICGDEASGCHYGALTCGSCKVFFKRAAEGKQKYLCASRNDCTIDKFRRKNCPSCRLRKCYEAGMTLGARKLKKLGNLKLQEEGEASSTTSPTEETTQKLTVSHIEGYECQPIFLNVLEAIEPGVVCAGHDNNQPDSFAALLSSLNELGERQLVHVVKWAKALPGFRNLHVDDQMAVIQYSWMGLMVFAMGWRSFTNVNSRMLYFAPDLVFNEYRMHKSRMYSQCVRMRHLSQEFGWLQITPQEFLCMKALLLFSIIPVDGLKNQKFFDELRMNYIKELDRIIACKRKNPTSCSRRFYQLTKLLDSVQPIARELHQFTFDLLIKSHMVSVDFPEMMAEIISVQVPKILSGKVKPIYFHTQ
Nucleoli Translocation, AR (gene 367), sequence (P10275 whole entry, looked up): as above
THRA (gene 7067), sequence (P10827 whole entry, looked up, the tested form may be a part): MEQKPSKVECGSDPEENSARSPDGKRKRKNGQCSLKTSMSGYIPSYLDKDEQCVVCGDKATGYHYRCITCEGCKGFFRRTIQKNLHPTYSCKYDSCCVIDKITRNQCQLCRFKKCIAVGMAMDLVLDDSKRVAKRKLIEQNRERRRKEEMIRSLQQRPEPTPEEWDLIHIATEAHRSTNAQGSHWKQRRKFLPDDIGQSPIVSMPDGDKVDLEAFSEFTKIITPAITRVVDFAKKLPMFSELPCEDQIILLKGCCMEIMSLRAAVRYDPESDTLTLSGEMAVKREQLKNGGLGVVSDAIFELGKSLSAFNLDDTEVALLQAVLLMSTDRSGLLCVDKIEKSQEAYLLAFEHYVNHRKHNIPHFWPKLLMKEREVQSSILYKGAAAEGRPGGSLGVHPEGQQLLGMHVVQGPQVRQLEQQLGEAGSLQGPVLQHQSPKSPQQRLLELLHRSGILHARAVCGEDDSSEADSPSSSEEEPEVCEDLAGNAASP
THRB (gene 7068), sequence (P10828 whole entry, looked up, the tested form may be a part): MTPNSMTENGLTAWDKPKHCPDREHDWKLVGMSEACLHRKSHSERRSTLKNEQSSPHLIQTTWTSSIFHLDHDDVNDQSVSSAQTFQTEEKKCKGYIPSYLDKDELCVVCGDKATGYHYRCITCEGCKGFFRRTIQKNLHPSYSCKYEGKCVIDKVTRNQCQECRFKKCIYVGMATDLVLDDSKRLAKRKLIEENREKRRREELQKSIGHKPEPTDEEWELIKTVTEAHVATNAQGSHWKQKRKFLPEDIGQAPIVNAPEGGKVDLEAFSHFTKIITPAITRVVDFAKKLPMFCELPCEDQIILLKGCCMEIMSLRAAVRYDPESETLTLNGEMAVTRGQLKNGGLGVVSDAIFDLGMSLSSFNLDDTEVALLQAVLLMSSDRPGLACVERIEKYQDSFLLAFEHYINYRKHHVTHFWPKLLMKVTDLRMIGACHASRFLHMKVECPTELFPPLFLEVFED
Retinoic acid receptor RXR-alpha (Homo sapiens), sequence (P19793 whole entry, looked up): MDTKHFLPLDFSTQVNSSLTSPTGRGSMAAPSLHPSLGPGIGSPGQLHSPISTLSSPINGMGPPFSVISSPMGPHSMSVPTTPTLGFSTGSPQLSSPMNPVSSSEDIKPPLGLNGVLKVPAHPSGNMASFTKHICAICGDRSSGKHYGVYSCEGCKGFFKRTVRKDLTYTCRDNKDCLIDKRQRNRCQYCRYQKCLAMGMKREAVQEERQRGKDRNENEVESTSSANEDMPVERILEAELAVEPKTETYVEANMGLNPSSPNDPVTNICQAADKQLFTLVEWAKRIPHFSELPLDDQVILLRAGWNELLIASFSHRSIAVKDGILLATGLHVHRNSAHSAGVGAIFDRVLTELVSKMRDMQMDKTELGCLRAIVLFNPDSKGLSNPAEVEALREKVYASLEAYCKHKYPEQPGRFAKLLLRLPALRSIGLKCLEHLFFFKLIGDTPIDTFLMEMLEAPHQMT

In the case of `CCCCCCCCn1sc(Cl)c(Cl)c1=O`, the AC50 in [1] is 0.411 µM (active). The result in assay [2], in assay [3] and in assay [4] was inactive.
As to `CCCCCCCCCCCCCC[P+](CCCC)(CCCC)CCCC`, the AC50 in [1] was 11.5 µM (active); in assay [5] it was 5.62 µM (active); in [7] it was 9.75 µM (active). Further, the compound was classed as inactive in assay [6] and in assay [8].
As to `Cc1cccc(C)n1`, the compound was called inactive in [5], in [6], in [8], in [2], in assay [3] and in [4].
Regarding `CC1CCCCC1`, the result in assay [5], in assay [6], in assay [8], in assay [2], in assay [3] and in assay [4] was inactive.
With `C=CC(=O)OCC(F)(F)C(F)(F)C(F)(F)C(F)(F)C(F)(F)C(F)(F)C(F)(F)C(F)F`, the AC50 in assay [1] is 8.44 µM (active).
With `CCCCC(CC)COC(=O)c1ccc(N(C)C)cc1` (centres undefined), the outcome in [2] and in assay [3] was inactive.
With `C=C(C)C(=O)OCC(F)(F)C(F)(F)C(F)(F)C(F)F`, the AC50 in assay [1] is 25.5 µM (active).
In the case of `CCOC(=O)C1CC(=O)C(=C(O)C2CC2)C(=O)C1` (centres undefined), the outcome in [2] and in assay [3] was inactive.
Take `CCCCCCCC/C=C\CCCCCCCC(=O)N(C)CC(=O)O`: the AC50 in assay [1] is 95.4 µM (active). The outcome in [2], in assay [3] and in assay [4] was inactive.
On to `O=C1C=CC(=O)N1c1ccccc1`, for which the results for the AC50 in assay [5] and in [7] were 5.44 µM (active) and 5.34 µM (active), respectively. The compound was classed as inactive in assay [6] and in assay [8].
Take `C[C@]12CC[C@H]3C(=CCc4cc(O)ccc43)[C@@H]1CCC2=O`: the outcome in [9], in assay [10], in assay [11], in assay [6], in assay [8] and in assay [2] was inactive. The outcome in assay [3] and in [4] was inactive. In addition, the AC50 in [5] is 0.234 µM (active); in assay [7], 3.04 µM (active).
For `Cc1cnccn1`, the outcome in [2], in assay [3] and in assay [4] was inactive.
With `C=CC(=O)OCC(F)(F)C(F)(F)C(F)(F)COC(=O)C=C`, in assay [1], the AC50 is 19.6 µM (active).
With `NS(=O)(=O)C(F)(F)C(F)(F)C(F)(F)C(F)(F)C(F)(F)C(F)(F)F`, the half-maximal activity concentration (AC50) in [1] is 44.3 µM (active).
As to `CCN=c1cc2oc3cc(NCC)c(C)cc3c(-c3ccccc3C(=O)OCC)c-2cc1C`, the AC50 in assay [6] was 12.9 µM (active); in [7] it was 0.753 µM (active); in assay [8] it was 13.6 µM (active); in assay [2], 214 nM (active) and 159 nM (active); in assay [3], 96.9 nM (active) and 51.2 nM (active). In addition, in [4], the compound was called inactive.
`CSc1ccc(Cl)cc1`: the outcome in assay [2] and in assay [3] was inactive.
For `CN(N=O)C(=O)N[C@@H]1[C@@H](O)[C@H](O)[C@@H](CO)O[C@@H]1O`, the result in assay [2], in assay [3] and in [4] was inactive.
For the compound `O=C(c1ccccc1)c1ccc(O)cc1O`, the outcome in [12], in assay [13], in assay [9], in [10], in assay [14] and in assay [11] was inactive. In addition, the outcome in [2] and in assay [3] was inactive.
